Source: PubChem BioAssay
Shown are actives, neighbours in structure and some others; about 15% of the full set was active somewhere.
HCMV antiviral – qHTS Assay for inhibitors of the human cytomegalovirus (HCMV); 410,000 tested, 4.5% active; AID 1259415, 2018; HFF cells, HCMV-luciferase reporter, 72 h; active compounds read low; activity change, negative = inhibition, % at 57.5 µM; in the data active means activity change below about -60%; inconclusive means no clear call, values can overlap the other calls; inactive means above about -39%; further: on the % scale 0 is the no-effect control and ±100 the full control effect
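HFF cells seeded 16 h at 37C, treated with compounds, infected with luciferase-reporter HCMV at MOI 1 PFU/cell; luciferase read at 72 h post infection, normalized to buffer-only and Salinomycin controls.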
Sm TGR block – qHTS Assay for the Inhibitors of Schistosoma Mansoni Peroxiredoxins; AID 485364, 2010; 360,000 tested, 3% active; Schistosoma mansoni thioredoxin glutathione reductase (TGR), Q962Y6; purified TGR, DTNB reduction, TNB absorbance 405 nm; Potency, µM (series often up to 114 µM), inactives show at the highest dose activity change, negative = inhibition, most hits filed as inhibitors; further: potency means the concentration at half of the fitted maximal effect; on the % scale 0 is the no-effect control and ±100 the full control effect; nearly all actives have a fitted effect of over 60% in size
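Kinetic colorimetric format: TGR-catalysed, NADPH-driven DTNB reduction monitored via TNB absorbance. Enzyme dispensed at 20 nM; compound exposure 15 min at room temperature before reaction start.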
Pf growth 96h – Primary qHTS for delayed death inhibitors of the malarial parasite plastid, 96 hour incubation | 320,000 tested, 6.9% active | Potency, µM (highest dose often 28.7 µM), for the others: at the highest dose activity change, negative = inhibition, actives largely listed as inhibitors | P. falciparum luciferase reporter growth, 96 h; further: potency means the concentration at half of the fitted maximal effect; on the % scale 0 is the no-effect control and ±100 the full control effect
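Parasite growth measured via integrated firefly luciferase reporter in P. falciparum. Infected erythrocytes at 2% hematocrit, 0.05% parasitemia final were treated 96 hours at 37 C under 5% CO2, and luminescence was read.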
Pf growth 48h – Primary qHTS for delayed death inhibitors of the malarial parasite plastid, 48 hour incubation; P. falciparum luciferase growth in erythrocytes, 48 h; 310,000 tested, 5.9% active; AID 504832, 2011; Potency, µM (top dose mostly 28.7 µM), inactives show at the top dose activity change, negative = inhibition, hits mostly inhibitors; further: potency means the concentration at half of the fitted maximal effect; on the % scale 0 is the no-effect control and ±100 the full control effect
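Luciferase-expressing P. falciparum in infected erythrocytes (2% hematocrit, 0.1% parasitemia final) in RPMI 1640/0.5% Albumax were exposed to compound for 48 hours at 37 C, 5% CO2; growth read as luminescence.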
HCV inh – qHTS Assay for Inhibitors of Hepatitis C Virus (HCV). Huh7.5.1 HCVcc-Cre infection, luciferase reporter, 44 h. Potency, µM (doses to about 41.8 µM), inactives show at the highest dose activity change, negative = inhibition, usual class: inhibitors. 340,000 tested, 3.4% active. AID 651820, 2012; further: potency means the concentration at half of the fitted maximal effect; on the % scale 0 is the no-effect control and ±100 the full control effect
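Infectious HCV cell culture screen: compound-treated cells (1,000/well, pre-plated 4 h) are infected with HCVcc-Cre at roughly 0.5 moi and grown 44 h. Infection is quantified by luciferase signal after 15 min substrate incubation at room temperature.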
SARS PLpro yeast – qHTS of Yeast-based Assay for SARS-CoV PLP; 330,000 tested, 0.19% active; Potency, µM (top dose mostly 32.9 µM), for inactives: top-dose activity, positive = growth rescue, usual class: activators; S. cerevisiae expressing SARS-CoV PLpro, growth rescue; calls by dose curve; further: potency means the concentration at half of the fitted maximal effect; 0% is about no effect; nearly all actives have a fitted effect of over 55% in size
The depositor's hits bear a star; ? = inconclusive; . = not tested or not shown; [ ] = dose if it differs, or a comment. Unless noted, the call rests on the fitted dose curve; in most records, active means well fitted curve in the direction sought with a large enough effect; inconclusive means small, poorly fitted or top-dose-only effect, or another doubt; inactive means no such curve, though single readings can be large; an effect the other way counts as inactive or inconclusive.

SMILES | HCMV antiviral | Sm TGR block | Pf growth 96h | Pf growth 48h | HCV inh | SARS PLpro yeast
COc1ccccc1NC(=O)c1ccc(NC(=O)CSc2nc(N)cc(=O)[nH]2)cc1 | ? | -10% | -17% | -29% | -19% | -3%
O=C(NCc1ccccc1)C1=C[C@H](c2coc3ccccc3c2=O)C[C@H](OCCCCO)O1 | -18 | -17% | 10µM* | ? | -10%[8.37 µM] | -2%
C[C@H](CCCC/C=C/C(=O)O)O[C@@H]1O[C@@H](C)[C@H](O)C[C@H]1O | 3 | 56µM* | ? | -1% | 37% | 1%
CC1(C)Cc2c(C#N)c(N)n(-c3ccccc3)c(=S)c2CO1 | -7 | -13% | -9% | -8% | 17% | 1%
CCOC(=O)Nc1ccc2c(c1)N(C(=O)CN(C)C)c1ccccc1CC2 | ? | 27% | 10µM* | -7% | -27% | -2%
O=C(C1CCCN(S(=O)(=O)c2ccc(Br)s2)C1)N1CCN(c2ccccc2)CC1 (centres undefined) | -13 | 3% | -8% | 8.3µM* | 10µM* | -2%
O=Nc1c2cc(-c3ccccc3)[nH]nc-2c2ccccc12 | 18 | -4% | 500% | 226% | ? | -2%
O=C1NC(c2cc3ccccc3nc2Cl)Nc2ccccc21 (centres undefined) | 25 | 5% | 1.9µM* | 2.9µM* | 10% | -3%
COc1ccccc1CNC(=O)c1cc(-c2ccccc2C)n(CC2CC(c3cccc([N+](=O)[O-])c3)=NO2)n1 (centres undefined) | 0 | -18% | ? | 5.2µM* | ? | 5%
Cc1cccc(C(=O)N[C@H]2CC[C@@]34CCCN3C(=O)CCC[C@H]4[C@H]2Cc2ccccc2)c1 | -27 | . | . | . | . | .
Cc1cccc(OC(C)C(=O)Nc2ccc(S(=O)(=O)N3CCCC3)cc2)c1 (centres undefined) | ? | 0% | 10µM* | ? | -27% | 0%
O=C(Nc1ccc2c(c1)oc1ccccc12)c1ccc(Br)o1 | 10 | -24%[11.4 µM] | -27% | . | 18µM* | -12%
Cc1cc(NC(=O)CSc2nc(-c3cccs3)nc3ccccc23)no1 | 1 | -9% | 65% | ? | ? | 0%
COc1ccccc1-n1nnnc1SCC(=O)Nc1ccc(C)c(N)c1 | -18 | 0% | 0% | ? | -25% | 1%
COc1cccc(C(=O)C2CN(c3ccccc3)CC2c2ccc(Cl)cc2)c1 (centres undefined) | -28 | -7% | 10µM* | 10µM* | 12% | 0%
CCN(c1ccccc1)S(=O)(=O)c1cc(NC(=O)Nc2ccccc2C#N)ccc1Cl | -68* | -10% | ? | ? | ? | 10%
Cc1sc2nc(CN3CCOCC3)nc(NS(=O)(=O)c3cc(Cl)ccc3Cl)c2c1C | -106* | -10% | ? | ? | -10% | -4%
COc1cc(Cl)ccc1OCc1cc(C(=O)NCCCN2CCCC2=O)no1 | -3 | -7% | ? | ? | 19% | 1%
COc1cc2[nH]c(=S)n(Cc3ccc(C)cc3)c(=O)c2cc1OC | -19 | 0% | 10µM* | -25% | -20% | 4%
Cc1ccc(CCNC(c2ccc(F)cc2)c2nnc(-c3ccccc3Cl)o2)cc1 (centres undefined) | 10 | 2% | . | . | . | .
CCSc1nc2n(n1)C(c1ccc(C(=O)O)cc1)C(C(=O)Nc1ccccc1C)=C(C)N2 (centres undefined) | 10 | 7% | . | . | . | .
O=[N+]([O-])c1ccc2c(c1)ncn2CCc1ccccc1 | ? | 2% | 0.52µM* | ? | 10% | -7%
O=C(NN=Cc1c(O)ccc2ccccc12)c1ccc2c(c1)OCO2 | -102* | . | . | . | 5µM* | 1%
CS(=O)(=O)Cc1cccc(C(=O)NC2CCSc3ccccc32)c1 (centres undefined) | -29 | 10% | 75% | 6% | 8% | 6%
CCN(CC)CCn1c(=N)n(CC(O)COc2cccc(C)c2)c2ccccc21 (centres undefined) | ? | 9% | 34% | ? | 6.3µM* | 1%
SMILES | HCMV antiviral | Sm TGR block | Pf growth 96h | Pf growth 48h | HCV inh | SARS PLpro yeast
CCOc1ccc(Oc2ccccc2NC(=O)CSCC(=O)Nc2cc(C)on2)cc1 | ? | -2% | ? | ? | 8.9µM* | -5%
COc1ccccc1NC(=O)NCCCCc1ccccc1 | 15 | -12% | ? | ? | -9% | 16%
COc1ccc(N(CC(=O)Nc2ccc(F)cc2)S(=O)(=O)c2ccccc2[N+](=O)[O-])c(OC)c1 | -9 | 13%[57.1 µM] | 8% | ? | -15% | 0%
COc1ccccc1NC(=O)c1ccccc1Nc1ccccc1 | -23 | 1% | ? | 5.2µM* | -33% | -7%
Nc1c(C(=O)Nc2ccc(OC(F)(F)F)cc2)sc2nc3c(cc12)N1CCC3CC1 | -78* | 2% | . | . | . | .
O=C1CSC(=S)N1N=Cc1ccc(Cl)s1 | -22 | . | . | . | 7% | .
CC1CCN(S(=O)(=O)c2ccc3[nH]ccc3c2)CC1 | -94* | 2% | . | . | . | .
O=S(=O)(c1ccccc1)N(CC1CO1)c1ccccc1 (centres undefined) | -28 | . | 50% | -7% | 27% | 1%
CCOC(=O)c1sc(NC(=O)CSc2n[nH]c(C)n2)nc1C | ? | 13% | -23% | 4% | -10% | -1%
Cc1cc(N/N=C/c2cccc(F)c2)nc(NCc2ccccc2)n1 | 8 | 12% | ? | ? | -23% | 0%
C=C(CC1([C@@H](NP(=O)(c2ccccc2)c2ccccc2)[C@H]2C[C@@H]2CCCC)CC1)c1ccccc1 | 11 | 2% | 9.3µM* | 5.9µM* | 5% | 10%
CCCNC(=O)Cn1nc(-c2ccc(C)c(C)c2)c2cnc3ccc(OC)cc3c21 | -1 | -11% | . | . | . | .
O=C1c2cccnc2Oc2ccc(Cl)cc2N1Cc1ccc(F)cc1 | -28 | -5% | ? | 12% | 9% | 3%
O=[N+]([O-])/C=C/c1c(OCc2ccccc2)ccc2ccccc12 | . | ? | ? | . | . | 3%
Nc1nonc1NC(=O)CSc1nc2ccccc2s1 | 58 | 11% | 10µM* | 19% | 18% | .
Cc1ccc(OCc2cc(C(=O)NCC(C)(C)N3CCOCC3)no2)cc1C | 57 | -10% | -15% | ? | ? | -1%
Oc1ccc(-n2nnnc2SCc2ccccc2Br)cc1 | . | -16% | 13µM* | ? | -9% | -17%
O=c1c2ccccc2c(C=NC2CCN(Cc3ccccc3)CC2)c(O)n1Cc1ccc2c(c1)OCO2 | 10 | -1% | ? | 4.7µM* | . | 0%
